PubChem BioAssay (Tox21)
Inconclusive results are not listed. A number with no mark means an inactive call. The call rests on the fitted dose curve; in most records, active means well fitted activation curve with a large enough effect in the repeat runs; inconclusive means weak or mixed curves; inactive means no such curve, though single readings can be large or run the other way.

Each molecule was assayed against Nuclear receptor subfamily 1 group I member 2 (Rattus norvegicus) (UniProt Q9R1A7) (assay: Rat pregnane X receptor (rPXR) activation by small molecules, qHTS assay (AID 1346983; further: nearly all actives have a fitted effect of over 20% in size)). Conditions: rPXR luciferase reporter cells, One-Glo luminescence, 24 h; active compounds read high.
Chain of Nuclear receptor subfamily 1 group I member 2 (Rattus norvegicus) (Q9R1A7 whole entry, looked up): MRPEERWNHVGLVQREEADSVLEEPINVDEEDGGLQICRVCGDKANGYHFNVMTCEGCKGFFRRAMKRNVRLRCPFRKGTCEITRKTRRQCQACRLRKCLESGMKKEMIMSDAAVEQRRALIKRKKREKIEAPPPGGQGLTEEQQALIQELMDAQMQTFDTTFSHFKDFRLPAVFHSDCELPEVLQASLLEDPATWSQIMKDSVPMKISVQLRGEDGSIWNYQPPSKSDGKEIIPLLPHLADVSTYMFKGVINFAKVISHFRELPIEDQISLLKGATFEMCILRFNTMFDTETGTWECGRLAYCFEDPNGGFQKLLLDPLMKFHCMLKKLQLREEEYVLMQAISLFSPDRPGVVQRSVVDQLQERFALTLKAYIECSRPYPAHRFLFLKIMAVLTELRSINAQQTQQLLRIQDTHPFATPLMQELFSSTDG
Description: National Center for Advancing Translational Sciences [NCATS] NIH Chemical Genomics Center [NCGC] U.S. Environmental Protection Agency [EPA] National Institutes of Environmental Health Sciences [NIEHS] National Toxicology Program [NTP] Assay overview: The Pregnane X receptor (PXR), a ligand activated nuclear receptor plays a critical role in the regulation of genes involved in drug metabolism and transporters. PXR binds xenobiotics and when compounds interact with PXR produces enhanced expression of CYP3A genes. In humans PXR activation and CYP3A4 induction can be problematic due to their interactions with co-medicated drugs and decrease their efficacy or increase their own metabolism. However, there are known species-specific differences with regard to PXR activation that should be taken into account when animal PXR data are extrapolated to humans. A cell based rat PXR (rPXR) assay (developed by Puracyp, Inc., CA) was used to assess the activation of rPXR.
Assay Protocol Summary: rPXR cells were dispensed at 2,000 per well in 5uL of assay medium into white, solid-bottom 1536-well plates using a Multidrop Combi dispenser (Thermo Scientific). The assay plates were incubated at 37 C for 5hr before transferring 23 nL of test compounds dissolved in DMSO and positive control via Pintool station (Wako). The assay plates were incubated at 37 C for 24 hr. Then 5ul One-Glo assay reagent (Promega) was added to each plate by a Flying Reagent Dispenser (FRD, Aurora Discovery) and following 30 min incubation at room temperature, luciferase activity was quantified on a ViewLux plate reader (Perkin Elmer).
On the % scale 0 is the no-effect control and ±100 the full control effect.

`Cc1cccc(C)c1NC(=O)C(C)N` (stereo not given) was tested. Which max activation did it give?
Its max activation is -0.615%.

`FC(F)OC(Cl)C(F)(F)F` (stereo not given) was tested. Which max activation did it give?
The max activation was -3.14%.

With `NS(=O)(=O)c1cc(C(=O)O)cc(N2CCCC2)c1Oc1ccccc1` as the molecule, how does the max activation read?
The max activation was 1.61%.

With `CC(C[N+](C)(C)C)OC(N)=O` (stereo not given) as the molecule, how does the max activation read?
The max activation was 0.875%.

How did the max activation turn out when `CCN(CC)CCNC(=O)c1cc(S(C)(=O)=O)ccc1OC` was run?
Its max activation is -2.45%.

Which max activation does the source give for `Cc1cccn2c(=O)c(-c3nnn[nH]3)cnc12` here?
Its max activation is -7.7%.

`COCCc1ccc(OCC(O)CNC(C)C)cc1` (stereo not given) was tested. Which max activation did it give?
The max activation was -0.133%.

How did the max activation turn out when `CC[N+](C)(C)c1cccc(O)c1` was run?
The max activation was -3.46%.

For `CN1CC(=O)NC1=N`, which max activation is on record?
The max activation was -5.88%.

Which max activation does the source give for `CCCC(=O)O[C@]1(C(=O)CO)CC[C@H]2[C@@H]3CCC4=CC(=O)CC[C@]4(C)[C@H]3[C@@H](O)C[C@@]21C` here?
Its max activation is 8.95%.

`COc1cc(C(=O)N2CCCCCCC2)cc(OC)c1OC` was tested. Which max activation did it give?
Its max activation is -0.931%.

`CN(C)CCCSc1ccccc1NC(=O)/C=C/c1ccccc1` was tested. Which max activation did it give?
Its max activation is 2.69%.

`Cc1c(NC(C)C)c(=O)n(-c2ccccc2)n1C` was tested. Which max activation did it give?
Its max activation is -1.85%.

`O=c1[nH]c(=O)n([C@H]2C[C@H](O)[C@@H](CO)O2)cc1I` was tested. Which max activation did it give?
The max activation was 6.42%.

For `NC(=O)c1cn(Cc2c(F)cccc2F)nn1`, which max activation is on record?
Its max activation is -1.62%.

Which max activation does the source give for `CCOC(=O)c1c(C)n(C)c2ccc(O)cc12` here?
The max activation was -1.63%.

`Nc1nc2c(ncn2COC(CO)CO)c(=O)[nH]1` was tested. Which max activation did it give?
Its max activation is 0.872%.

With `CCN1CCC[C@H]1CNC(=O)c1cc(S(N)(=O)=O)ccc1OC` as the molecule, how does the max activation read?
Its max activation is -2.59%.

With `O=C1NC(=O)[C@@]2(CCOc3ccc(F)cc32)N1` as the molecule, how does the max activation read?
The max activation was -0.447%.

Which max activation does the source give for `Cc1cc(O)cc2c1O[C@](C)(CCC[C@H](C)CCC[C@H](C)CCCC(C)C)CC2` here?
Its max activation is -2.13%.

How did the max activation turn out when `C[C@@H]1CCN(C(=O)[C@H](CCCN=C(N)N)NS(=O)(=O)c2cccc3c2NC[C@H](C)C3)[C@@H](C(=O)O)C1` was run?
Its max activation is -0.172%.

For `CC(C)NCC(O)c1ccc(NS(C)(=O)=O)cc1` (stereo not given), which max activation is on record?
The max activation was -1.64%.

`Cc1[nH]c(=O)c(C#N)cc1-c1ccc2nccn2c1` was tested. Which max activation did it give?
Its max activation is 0.264%.

For `N[C@@H](C(=O)N[C@@H]1C(=O)N2C(C(=O)O)=C(Cl)CS[C@H]12)c1ccccc1`, which max activation is on record?
The max activation was -2.39%.

How did the max activation turn out when `CC(=O)Nc1c(I)cc(I)c(C(=O)O)c1I` was run?
The max activation was -2.53%.

With `NC(CSCC(=O)O)C(=O)O` (stereo not given) as the molecule, how does the max activation read?
Its max activation is -3.73%.

How did the max activation turn out when `CC1(C)CO[C@@H](CC(=O)O)CN1` was run?
The max activation was -0.675%.

With `COc1c(N2C[C@@H]3CCCN[C@@H]3C2)c(F)cc2c(=O)c(C(=O)O)cn(C3CC3)c12` as the molecule, how does the max activation read?
The max activation was -3.75%.

Which max activation does the source give for `CC(C)CCCC(C)N` (stereo not given) here?
Its max activation is -5.35%.

For `C[C@](N)(Cc1ccc(O)cc1)C(=O)O`, which max activation is on record?
The max activation was 0.627%.

With `CCN(CC)CCOCCOC(=O)C1(c2ccccc2)CCCC1` as the molecule, how does the max activation read?
Its max activation is 0.476%.

How did the max activation turn out when `Nc1ccc(S(=O)(=O)Nc2ccnn2-c2ccccc2)cc1` was run?
Its max activation is 8.45%.

`CC(=O)OCC(CCn1cnc2cnc(N)nc21)COC(C)=O` was tested. Which max activation did it give?
The max activation was -0.776%.

For `c1ccc([C@H]2CN3CCSC3=N2)cc1`, which max activation is on record?
The max activation was -1.7%.

How did the max activation turn out when `CN(C(=O)c1c(O)c2ccccc2n(C)c1=O)c1ccccc1` was run?
Its max activation is -3.59%.

With `C[N+](C)(C)CC(O)CC(=O)[O-]` (stereo not given) as the molecule, how does the max activation read?
The max activation was 7.16%.

For `O=C(O)Cc1ccc(CCNS(=O)(=O)c2ccc(Cl)cc2)cc1`, which max activation is on record?
Its max activation is -10%.

For `CCCc1cc(C(N)=S)ccn1`, which max activation is on record?
The max activation was 0.144%.

Which max activation does the source give for `CCCN1CCCC[C@H]1C(=O)Nc1c(C)cccc1C` here?
The max activation was 0.29%.

With `N[C@H](C(=O)O)c1ccc(O)cc1` as the molecule, how does the max activation read?
The max activation was -1.63%.
